# Reference: PubChem BioAssay AID492949 (National Center for Advancing Translational Sciences (NCATS), 2010)
# Records with an inconclusive call do not appear. Where a call stands in place of a potency, no number is given. Activity calls are given as the source filed them. The call rests on the fitted dose curve; in most records, active means well fitted activation curve with a large enough effect; inconclusive means small, poorly fitted or top-dose-only effect; inactive means no such curve, though single readings can be large or run the other way.
# Biological target: Relaxin receptor 1 (Homo sapiens) (UniProt Q9HBX9)
# Assay: qHTS Assay for Agonists of the Relaxin Receptor RXFP1: THP1 Hit Validation; further: nearly all actives have a fitted effect of over 60% in size
# Details: THP1-RXFP1 cells, cAMP TR-FRET, 30 min; series mostly up to 115 µM
# Summary of the method: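 TR-FRET cAMP readout (signal falls as cAMP rises) in lysed RXFP1-transfected THP1 cells after 30 min compound treatment, 37C, PDE4 inhibitor present. EC50 from Hill equation, 0-100% set by buffer and 29 nM porcine relaxin.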
# Potency means the concentration at half of the fitted maximal effect.
# Sequence of Relaxin receptor 1 (Homo sapiens) (Q9HBX9 whole entry, looked up): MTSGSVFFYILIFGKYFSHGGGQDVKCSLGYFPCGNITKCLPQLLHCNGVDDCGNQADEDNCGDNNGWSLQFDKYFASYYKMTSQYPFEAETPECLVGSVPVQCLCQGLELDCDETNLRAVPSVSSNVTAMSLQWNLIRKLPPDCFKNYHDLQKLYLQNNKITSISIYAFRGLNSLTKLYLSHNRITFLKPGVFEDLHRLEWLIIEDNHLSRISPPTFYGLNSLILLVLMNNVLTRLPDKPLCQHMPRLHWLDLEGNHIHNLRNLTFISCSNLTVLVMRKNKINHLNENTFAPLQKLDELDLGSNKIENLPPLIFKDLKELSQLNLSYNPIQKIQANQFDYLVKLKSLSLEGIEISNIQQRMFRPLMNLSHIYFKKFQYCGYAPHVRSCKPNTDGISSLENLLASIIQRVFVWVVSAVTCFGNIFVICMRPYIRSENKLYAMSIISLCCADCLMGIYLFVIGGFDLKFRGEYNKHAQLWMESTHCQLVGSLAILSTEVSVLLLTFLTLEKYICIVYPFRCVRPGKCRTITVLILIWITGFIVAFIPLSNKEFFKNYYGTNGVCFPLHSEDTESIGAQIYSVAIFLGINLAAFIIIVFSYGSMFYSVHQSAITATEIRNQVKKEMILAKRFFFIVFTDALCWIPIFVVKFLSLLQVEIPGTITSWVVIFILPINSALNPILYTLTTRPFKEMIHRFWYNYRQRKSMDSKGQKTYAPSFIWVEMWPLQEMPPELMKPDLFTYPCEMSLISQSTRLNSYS
row,SMILES,Potency
1,Cc1cc(C)c(NC(=O)CS(=O)CC(=O)Nc2ccc(F)cc2F)c(C)c1 (centres undefined),inactive
2,O=C(Nc1ccccc1C(=O)NCc1ccco1)c1ccccc1,inactive
3,COC(=O)c1c(N2C(=O)CC(Sc3ncccc3C(=O)O)C2=O)sc(C)c1C (centres undefined),inactive
4,CCC(=O)Nc1ccc(NC(=O)CSc2nc3c(c(=O)n(C)c(=O)n3C)n2CC)cc1,43.6 µM (active)
5,CCc1ccc(-c2nc3ccc(Br)cc3c(C(=O)O)c2C)s1,6.15 µM (active)
6,Cc1ccc(CN(C)C(=O)c2ccc3c(c2)NC(=O)CS3)o1,inactive
7,COC(=O)[C@@H]1C[C@@]2(O)[C@H](O)[C@H](O)[C@H](O)C[C@H]2N1Cc1cc(F)ccc1F,inactive
8,Brc1ccc2ncnc(NCc3cccnc3)c2c1,48.9 µM (active)
9,O=C(Nc1ccccc1C(=O)NCc1ccco1)c1ccco1,inactive
10,COc1ccc(CC(=O)N/N=C/c2cccnc2)cc1OC,inactive
11,CC[n+]1ccc(/C=C/c2ccc(N(C)C)cc2)c2ccccc21,inactive
12,c1ccc(COn2nnc3ccccc32)c(COn2nnc3ccccc32)c1,inactive
13,C=C(C)C(=O)Nc1cccc(C2=NOC3(C2)C[C@@H](C(N)=O)N(C(=O)c2ccc(Cl)cc2)C3)c1 (some centres undefined),inactive
14,C=CCSc1nc2c(c(=O)[nH]1)C(C(C)C)C(C#N)=C(N)O2 (centres undefined),inactive
15,O=C(Nc1ccccc1)c1ccccc1NC(=O)C1CCCCC1,inactive
16,Cc1ccccc1OCC(=O)Nc1sc(C(=O)Nc2cccc(C)c2C)c(C)c1C#N,7.74 µM (active)
17,O=C(Cn1cnc2c(nnn2-c2ccc(F)cc2)c1=O)NCC1CCCO1 (centres undefined),8.7 µM (active)
18,N#Cc1c(N)nc(SCC(=O)C23CC4CC(CC(C4)C2)C3)c(C#N)c1-c1ccc(Cl)cc1,12.3 µM (active)
19,COc1ccc(CNC(=O)CN2C(=O)NC(C)(c3cccc(Br)c3)C2=O)cc1 (centres undefined),inactive
20,CCOc1ccc2cc(C#N)c(SCC(=O)NC(C)CC)nc2c1 (centres undefined),6.9 µM (active)

row,SMILES,Potency
1,COc1ccccc1CNS(=O)(=O)c1cc(CN2C(=O)c3cccnc3C2=O)ccc1OC,17.4 µM (active)
2,CCOC(=O)CCCCC(=O)c1[nH]c(=O)[nH]c1CSc1nnc2c3cc(Br)ccc3n(C)c2n1,8.68 µM (active)
3,O=C(OCc1nc2ccsc2c(=O)[nH]1)c1cccc(S(=O)(=O)N2CCOCC2)c1,43.6 µM (active)
4,Cn1c(=O)c2sccc2n2c(CCCC(=O)NCc3ccco3)nnc12,34.6 µM (active)
5,CN(CC(=O)Nc1ccccc1Cl)C(=O)COC(=O)Cc1c(F)cccc1Cl,inactive
6,Cc1ccc2cc(CN(C(=O)c3cccs3)c3ccccc3)c(=O)[nH]c2c1,inactive
7,O=C(Nc1cccc(C(F)(F)F)c1)c1ccccc1NC(=O)C1CCCCC1,inactive
8,CC(C)(C)C(=O)Nc1ccccc1C(=O)NCc1ccco1,inactive
9,CN(C)S(=O)(=O)c1ccc(C(=O)OCC(=O)Nc2cccnc2Cl)cc1,19.4 µM (active)
10,CCN(CC)C(=O)c1cc(Cl)ccc1NC(=O)c1ccco1,inactive
11,COc1ccc(OC)c(CNC(=O)C2CCN(C(=O)N(C)C)CC2)c1,inactive
12,CN(C)S(=O)(=O)c1cccc(COc2ncnc3c(Cl)cc(Cl)cc23)c1,5.49 µM (active)
13,Cn1c(N)c(C(=O)CSc2nnc(NC3CCCCC3)s2)c(=O)n(C)c1=O,inactive
14,S=c1nc[nH]c2c1[nH]c1ccccc12,7.74 µM (active)
15,O=C(Nc1ccccc1C(=O)N1CCCCC1)c1ccco1,inactive
16,O=[N+]([O-])c1cc2c(c(CSc3nnc4ccccn34)c1)OCOC2,13.8 µM (active)
17,Cc1cc(NC(=O)c2ccccc2F)nc2c1c(=O)oc1ccccc12,19.4 µM (active)
18,CCCC(=O)Nc1ncnc2c1ncn2[C@@H]1O[C@@H]2COP(=O)(O)O[C@H]2[C@H]1OC(=O)CCC,1.23 µM (active)
19,NC(=O)c1ccccc1NC(=O)CC12CC3CC(CC(C3)C1)C2,inactive
